# HCMV inh: qHTS Assay for inhibitors of the human cytomegalovirus (HCMV). hit rate 4.5% among 410,000. activity change, negative = inhibition, % at 57.5 µM. HFF cells, HCMV-luciferase reporter, 72 h; hits give low values; in the data active = activity change below about -60%; inconclusive = no clear call, values can overlap the other calls; inactive = above about -39%
#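 Steps: HFFs plated, 16 h 37C; compounds added; HCMV-luciferase added to MOI 1 PFU/cell; 72 h 37C; OneGlo reagent, 5 min room temperature; luminescence read, normalized to controls.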
# FMDV antiviral: High Throughput Screening for Foot and Mouth Disease Virus Antivirals; FMDV antiviral cell-based qHTS; Potency, µM (doses to about 57.9 µM), inactives show top-dose activity change, negative = inhibition, actives largely listed as inhibitors; hit rate 1.2% among 410,000; AID 1159524, 2015; calls by dose curve; tested in HEK293T cells; note: read-out not given here; potency is the fitted concentration of half-maximal effect; nearly all actives have a fitted effect of over 45% in size
# FBPA Giardia inh: qHTS Assay for Inhibitors of Fructose-1,6-bisphosphate Aldolase from Giardia Lamblia; purified Giardia FBPA; AID 2451, 2010; A8B2U2; hit rate 0.71% among 290,000; Potency, µM (highest dose often 59.6 µM), inactives show at the highest dose activity, negative = inhibition, hits mostly inhibitors; note: potency is the fitted concentration of half-maximal effect; nearly all actives have a fitted effect of over 55% in size
# Target sequence (A8B2U2 whole entry, looked up): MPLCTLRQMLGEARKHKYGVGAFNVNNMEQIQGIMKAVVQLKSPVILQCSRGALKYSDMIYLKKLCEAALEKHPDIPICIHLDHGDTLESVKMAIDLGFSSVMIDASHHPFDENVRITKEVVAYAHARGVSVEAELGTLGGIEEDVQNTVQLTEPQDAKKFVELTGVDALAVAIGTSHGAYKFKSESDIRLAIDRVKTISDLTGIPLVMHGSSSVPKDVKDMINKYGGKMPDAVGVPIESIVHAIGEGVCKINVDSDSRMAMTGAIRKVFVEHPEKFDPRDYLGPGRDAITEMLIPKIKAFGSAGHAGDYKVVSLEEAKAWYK
#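 40 nM FBPA preincubated 10 min at RT with compound (up to 57.5 uM final), then substrate plus GAPDH/TPI/NAD/arsenate coupling and diaphorase/resazurin added. Fluorescence read after 20 min at RT, 525/598 nm.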
# RE007 growth inh: qHTS Assay for Inhibitors of the HIV-1 protein Vpr | S. pombe RE007 Vpr strain, BacTiter-Glo ATP luminescence, 24 h | Potency, µM (highest dose often 92.2 µM), for inactives: top-dose activity change, negative = less growth, most hits filed as inhibitors | hit rate 0.21% among 360,000 | AID 651644, 2012; active = well fitted falling curve with a large enough effect; inconclusive = small, poorly fitted or top-dose-only effect; inactive = no such curve, though single readings can be large or run the other way; note: potency is the fitted concentration of half-maximal effect; nearly all actives have a fitted effect of over 50% in size
#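 Fission yeast strain RE007, carrying one chromosomally integrated HIV-1 vpr copy, was seeded at OD 0.01 in PMG+AL medium with 23 nL pinned compound. After 24 h at 30 °C and 99% humidity, viability was read by BacTiter-Glo luminescence.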
# Sm TGR block: qHTS Assay for the Inhibitors of Schistosoma Mansoni Peroxiredoxins; Schistosoma mansoni thioredoxin glutathione reductase (TGR), Q962Y6; purified TGR, DTNB reduction, TNB absorbance 405 nm; AID 485364, 2010; Potency, µM (series often up to 114 µM), without a hit: at the top dose activity change, negative = inhibition, usual class: inhibitors; hit rate 3% among 360,000; note: potency is the fitted concentration of half-maximal effect; nearly all actives have a fitted effect of over 60% in size
#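 TGR 20 nM + NADPH 100 uM (dispensed conc.), cpd preinc 15 min RT; start with NADPH (500 uM addition) then DTNB (15 mM addition). Kinetic TNB absorbance, 405 nm filter. Four-parameter Hill fit across titration.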
# Tb PYK inh: qHTS of Trypanosoma Brucei Inhibitors | pyruvate kinase (Trypanosoma brucei), Q57TT1 | TbPYK enzyme, Kinase-Glo Plus ATP luminescence, 45 min | Potency, µM (highest dose often 76.8 µM), without a hit: at the highest dose activity, negative = inhibition, usual class: inhibitors | hit rate 0.12% among 410,000 | AID 624173, 2012; note: potency is the fitted concentration of half-maximal effect; nearly all actives have a fitted effect of over 50% in size
#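 Enzyme and substrate buffer are dispensed first and compound is pin-transferred. ADP at 130 uM final then starts the reaction, which runs 45 min at room temperature. Detection reagent is added for 10 min before luminescence is imaged.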
# * hit, by the source's call; ? = inconclusive; / = no result shown; [ ] = remark or other dose. Only some compounds are listed: those with a hit (about 7.7% of all), similar ones and a draw of the others. Unless noted, calls come from the whole dose curve; as a rule, active = well fitted curve in the direction sought with a large enough effect; inconclusive = small, poorly fitted or top-dose-only effect, or another doubt; inactive = no such curve, though single readings can be large; an effect the other way counts as inactive or inconclusive. % is set by controls: 0 for no effect and ±100 for the full control effect.
SMILES,HCMV inh,FMDV antiviral,FBPA Giardia inh,RE007 growth inh,Sm TGR block,Tb PYK inh
COc1cccc(-c2ccc3ncnc(NCc4cccnc4)c3c2)c1,-77*,?,0%,/,-4%,-3%
CCCCn1c(=NC(=O)C(C)(C)Oc2ccc(Cl)cc2)c(C(=O)OCC)cc2c(=O)n3ccccc3nc21,33,-20%,/,/,3%,-1%
COc1ccc(C(=O)Cc2ccc(OC)c(OC)c2)cc1,6,/,-4%,-3%,-2%,2%
Nc1nc(N)c2c(ccc3c2ccn3Cc2cccc([N+](=O)[O-])c2)n1,-99*,?,/,5.6µM*,/,1%
O=C1Nc2c(c(=O)[nH]c(=O)n2-c2ccccc2)C1(NS(=O)(=O)c1ccc(Cl)cc1)C(F)(F)F (stereo unspecified),16,-5%,/,/,1%,1%
COc1cccc(CNC(=O)c2sc3nc(C)cc(C)c3c2-n2cccc2)c1OC,-3,2%,/,/,-5%,2%
O=C(NCc1ccccc1Cl)c1nnc(CS(=O)(=O)c2ccccc2)o1,-99*,-15%,-9%,-1%,-16%,0%
O=C(NC1CCCC1)C(c1cccs1)N(Cc1ccco1)C(=O)c1csnn1 (stereo unspecified),1,1%,0%,-3%,35µM*,-4%
COc1ccc(N2C(=O)CC(Nc3ccc(C(=O)O)cc3)C2=O)cc1OC (stereo unspecified),10,0%,3%,1%,22µM*,0%
O=c1oc(C2(O)CCCCC2)cc2ccc(-c3ccc4[nH]ccc4c3)cc12,-93*,11%,/,-1%,/,3%
CC(C)(C)c1ccc(-n2ncc3c2CCCC3NC(=O)c2ccncc2)cc1 (stereo unspecified),-6,?,/,-22%,/,-6%
Cc1cc(C)c2sc(N(CCCN(C)C)C(=O)c3ccc(S(=O)(=O)N4CCc5ccccc5C4)cc3)nc2c1,/,/,/,/,-10%,/
Cc1ccc(-c2cc3c(N=O)c4ccccc4c-3n[nH]2)cc1,-94*,-12%,0%,38%,-7%,2%
O=C(CCCN1C(=O)/C(=C\c2ccccc2)SC1=S)Nc1ccc(O)cc1,-96*,-24%,-2%,5%,0%[57.1 µM],4%
Cc1cc(N2CCOCC2)c(F)cc1C(=O)c1ccccc1,39,-7%,5%,13µM*,-25%,0%
CC(=O)N1CCc2c(sc(NC(=O)CSc3ccc(F)cc3)c2-c2nc3ccccc3s2)C1,-96*,0%,/,/,-6%,2%
CCOc1ccc(S(=O)(=O)N(C)c2ccc(OCC(=O)Nc3nc4ccccc4s3)cc2)cc1,?,?,1%,5%,6%,-6%
CCCCC(C)/C=C(C)/C=C(\C)C(=O)NC1=CC(O)(/C=C/C=C/C=C/C(=O)NC2=C(O)CCC2=O)C2OC2C1=O (stereo unspecified),/,/,-8%,/,/,/
Cc1ccc(C)c(S(=O)(=O)c2nnn3c2nc(NCc2cccs2)c2sccc23)c1,-38,-11%,/,/,3%,-1%
CCOc1ccc(CCNC(=O)NCc2noc3ccc(C)cc23)cc1,-5,5%,/,/,1%,-1%
COc1ccc(N2CCN(Cc3nc4c(c(=O)[nH]c(=O)n4C)n3Cc3ccccc3)CC2)cc1,-14,-3%,/,/,-11%,-2%
CC1(C)CC(=O)C=C(C#CC2CC2)C1,3,/,/,/,/,/
O=C(N/C=C/c1ccco1)OCc1ccccc1,-12,13%,-4%,-22%,45µM*,-20%
CCCN1CCN(CC2=C(C(=O)OCC)C(c3cccc(OC)c3OC)NC(=O)N2)CC1 (stereo unspecified),-3,-10%,/,/,89µM*,-1%
COc1cc(/C=C/C(=O)OCC(=O)N2c3ccccc3NC(=O)C2(C)C)cc(OC)c1OC,-3,28µM*,/,-12%,-2%,3%
SMILES,HCMV inh,FMDV antiviral,FBPA Giardia inh,RE007 growth inh,Sm TGR block,Tb PYK inh
CCCCn1c(=O)[nH]c(=O)c2c1nc(Cn1ncc(Cl)c(Cl)c1=O)n2CCC,-100*,?,1%,2%,18µM*,-5%
Cc1ccc(CNC(=O)[C@H](C)[C@H]2C[C@]2(C)[C@H](NC(=O)OCc2ccccc2)c2ccccc2)c(F)c1F,/,/,-1%,/,/,/
COc1ccc(CNC(=O)c2ccccc2[N+](=O)[O-])cc1,-108*,7%,0%,11%,8%,-1%
CC(O)C(NS(=O)(=O)c1ccc(Cl)cc1)C(=O)OCC(=O)c1ccc2c(c1)NC(=O)CO2 (stereo unspecified),-1,0%,/,3%,/,0%
O=C(c1sc2ccccc2c1Cl)N(Cc1ccccc1)C1CCS(=O)(=O)C1 (stereo unspecified),22,-21%,/,-23%,3%,-3%
CCOc1ccc(CCNC(=O)CCS(=O)(=O)c2ccc(C)cc2)cc1OCC,-1,-15%,3%,-6%,32µM*,4%
FC(F)(F)COc1nc(N2CCOCC2)nc(N(c2ccccc2)c2ccccc2)n1,-86*,?,1%,15%,3%,1%
CC(C)OC(C)C,/,/,7%,/,/,/
COc1ccccc1CNC(=O)c1cccc(S(=O)(=O)N2CCN(c3ccc(F)cc3)CC2)c1,-21,-17%,/,-9%,-2%,0%
CCCc1cc(-c2[nH]ncc2-c2ccc3c(c2)OCCCO3)c(O)cc1O,39,14µM*,2%,18%,0%,-3%
COC(=O)c1cccc(NC(=S)Nc2cccc(Cl)c2C)c1,-8,-5%,-6%,-1%,-25%,-7%
CCCCCCCCCCC[N+](C)(C)CC/C=C1/c2ccccc2Sc2ccc(Cl)cc21,/,?,12%,/,1.8µM*,-5%
CCCCC(CCC(=O)O)(C(=O)OCC)c1csc(Nc2ccc(OCC)cc2)n1 (stereo unspecified),-30,-12%,2%,0%,50µM*,-8%
Cc1ccc(S(=O)(=O)N(C)C[C@H]2OCCCC[C@@H](C)Oc3ccc(N(C)C)cc3C(=O)N([C@H](C)CO)C[C@@H]2C)cc1,-3,-22%,/,3%,/,7.9µM*
COCCn1c(N2CCN(c3ccccc3)CC2)nc2c1c(=O)n(C)c(=O)n2C,-22,?,1%,1%,0%,3%
Cc1ccccc1NC(=O)CSc1nc2c(c(-c3ccco3)c1C#N)CCCC2,15,-25%,4%,10%,0%,9%
Cc1ccc(S(=O)(=O)N2CCN(C(=O)C3CCN(c4ncnc5sc(C)c(C)c45)CC3)CC2)c(C)c1,-80*,20µM*,/,2%,/,1%
O=C(O)CC12CC3CC(C1)CC(n1ncc(NCc4ccco4)c(Cl)c1=O)(C3)C2,3,-12%,-6%,9%,11µM*,-20%
Cc1cc(C)c(S(=O)(=O)NCCc2cc3c(C)ccc(C)c3[nH]c2=O)c(C)c1,-40,6%,/,/,4%,3%
